An excerpt weighted towards active compounds, which were near 1.7% of everything screened.
ZTA DNA inh = ZTA (EBV) inhibition in EBNA-1 counter-screen; ZTA-DNA binding, fluorescence polarization; actives 0.15% (n = 320,000); P03206; inhibition, % at 11 µM; AID 2234; in the data active = inhibition above about 33%
LYPLA2 counter = blocks human lysophospholipase 2, a PME1 counter-screen. O95372. recombinant LYPLA2, FP-Rh probe fluorescence polarization. inhibition, % at 5.9 µM. actives 0.38% (n = 320,000). AID 2177;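 active = inhibition above the screen-wide mean plus 3 SD, limit set per campaign, cut at about 26% in these data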
Target sequence (O95372 whole entry, looked up): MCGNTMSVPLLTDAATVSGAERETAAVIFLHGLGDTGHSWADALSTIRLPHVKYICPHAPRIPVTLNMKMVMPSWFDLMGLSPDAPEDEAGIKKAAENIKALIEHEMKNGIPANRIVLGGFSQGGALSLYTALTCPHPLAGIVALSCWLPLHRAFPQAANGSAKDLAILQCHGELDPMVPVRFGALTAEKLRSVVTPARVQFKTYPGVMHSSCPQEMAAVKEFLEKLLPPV
LYPLA1 counter = counter-screen for PME1 inhibitors: inhibitors of human LYPLA1. AID 2174. recombinant LYPLA1, FP-Rh probe fluorescence polarization. inhibition, % at 5.9 µM. actives 0.16% (n = 320,000). O75608;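 active = inhibition above the mean of all tested compounds plus 3 SD, set per campaign, cut at about 14% in these data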;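 also: inhibitors block serine hydrolase probe labeling of LYPLA1 so polarization falls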
GSTO1 counter = counter-screen for RBBP9 inhibitors: inhibitors of human GSTO1. AID 1974. inhibition, % at 5.96 µM. actives 1.1% (n = 300,000). P78417. recombinant GSTO1, activity-based probe fluorescence polarization;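 active = inhibition above the campaign mean inhibition plus 3 SD, cut at about 35% in these data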
Target sequence (P78417 whole entry, looked up): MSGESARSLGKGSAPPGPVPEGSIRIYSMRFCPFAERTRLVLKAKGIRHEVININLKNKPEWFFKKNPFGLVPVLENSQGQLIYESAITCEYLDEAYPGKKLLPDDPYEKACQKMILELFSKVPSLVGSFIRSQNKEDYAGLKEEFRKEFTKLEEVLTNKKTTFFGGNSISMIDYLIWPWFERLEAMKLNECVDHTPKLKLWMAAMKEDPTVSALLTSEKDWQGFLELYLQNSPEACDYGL
PAD4 FP inh = blocks human protein arginine deiminase 4 | recombinant PAD4, RCA probe fluorescence polarization | inhibition, % at 6.36 µM | actives 0.41% (n = 330,000);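 active = percent inhibition above a cutoff equal to the mean of all tested compounds plus 3 SD, cut at about 15% in these data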
EBNA-1 inhibitor = blocks EBNA-1 binding to DNA; inhibition, % at 14.8 µM; AID 1950; actives 0.34% (n = 300,000); EBNA-1 DNA binding, fluorescence polarization; in the data active = inhibition above about 28%
PAD4 confirm = confirmation of human PAD4 inhibitors. inhibition, % at 6.36 µM. actives 28% (n = 1,200). recombinant PAD4, RCA probe fluorescence polarization. shares compounds with PAD4 FP inh. AID 488796;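 active = mean inhibition across replicates above the hit cutoff set by the earlier primary screen, cut at about 15% in these data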;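 also: inhibitors block active-site labeling by the probe so polarization falls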
Numbers stand for hits; i = inactive; nt = not tested or not shown.

SMILES	ZTA DNA inh	LYPLA2 counter	LYPLA1 counter	GSTO1 counter	PAD4 FP inh	EBNA-1 inhibitor	PAD4 confirm
Cc1ncoc1C(=O)N1CCCC(C(=O)c2cccc3ccccc23)C1 (stereo not drawn)	i	i	i	i	i	i	nt
Nc1ccc(S(=O)(=O)NC2=NCCCCC2)cc1	i	i	i	i	i	i	nt
Cc1ccc(-c2nn(-c3ccccc3)cc2/C=C2\SC(=S)N(CC(=O)O)C2=O)cc1	i	i	i	i	15	i	i
N#Cc1cccc(NS(=O)(=O)c2ccccc2Cl)c1	i	i	i	nt	22	nt	i
Cc1cccc(N(C(=O)C(F)(F)F)C(C(=O)NC2CCCCC2)c2cccs2)c1 (stereo not drawn)	i	i	i	i	i	i	nt
CCOC(=O)C1=C(C)N=c2s/c(=C\c3ccc(OCC(=O)O)cc3)c(=O)n2C1c1ccccc1 (stereo not drawn)	i	i	i	i	i	i	nt
CCCCN1C(=S)NC[C@@H]1c1ccccc1	i	i	i	i	i	i	nt
CN(CCO)S(=O)(=O)c1ccc2c(c1)C(=NO)c1cc(S(=O)(=O)N(C)CCO)ccc1-2	i	i	i	i	15	i	i
Cc1ccc(CNC(=O)c2ccc(C)c(S(=O)(=O)N3CCCCC3)c2)cc1	i	i	i	nt	105	nt	i
COc1cccc(-c2c(C(=O)N/N=C(\C)c3cccs3)nnn2-c2nonc2N)c1	i	i	i	i	i	i	nt
Cc1ccccc1-n1nnnc1Sc1nnnn1-c1ccccc1	i	i	i	i	19	i	i
COCCNC(=O)CN(Cc1ccccc1)S(=O)(=O)c1ccc2nc(C)sc2c1	i	i	i	i	i	i	nt
CC(=O)c1ccc(OCc2cc(C(=O)N(C)Cc3nc4c(C)cccc4[nH]3)no2)cc1	i	i	i	i	i	i	nt
O=Cc1ccc(Sc2nnc(-c3ccccc3)o2)c([N+](=O)[O-])c1	i	i	i	i	24	i	24
CC(=O)c1cccc(OCc2cc(C(=O)N3CCSCC3)no2)c1	i	i	i	i	35	i	i
O=C(O)CN1C(=O)/C(=C\c2ccccc2OCc2ccc(Cl)cc2)SC1=S	i	i	i	i	22	i	i
COc1ccc2oc(C(=O)OCC(=O)Nc3ccc(OC)c(S(N)(=O)=O)c3)c(C)c2c1	i	i	i	i	i	i	nt
N=C(N)SCP(=O)(c1ccccc1)c1ccccc1	i	i	i	i	17	i	15
Cc1cccc(-n2c(N)c(C(=O)NCCN3CCOCC3)c3nc4ccccc4nc32)c1	i	i	i	37	17	i	i
CCN(C(=O)CSc1ccccn1)C1CCCCC1	nt	nt	nt	nt	i	nt	nt
CC1=CC(C)(C)N2C(=O)C3(C(C#N)=C(N)OC4=C3C(=O)CC(C)(C)C4)c3c(C)c(C)cc1c32 (stereo not drawn)	i	i	i	i	40	i	i
O=Cc1ccc(O)cc1O	i	i	i	i	i	i	nt
O=C(CN(Cc1ccccc1)C(=O)CCC(=O)Nc1nccs1)NCc1ccccc1	i	i	i	i	i	i	nt
COc1cccc(/C=C2/CN(C)CC3=C2OC(N)=C(C#N)C3c2cccc(OC)c2)c1 (stereo not drawn)	i	i	i	i	61	i	i
Cc1nn(C)c(C)c1CCC(=O)N1CCCC(N2CCN(c3ccc(F)cc3)CC2)C1 (stereo not drawn)	i	i	i	i	i	i	nt
SMILES	ZTA DNA inh	LYPLA2 counter	LYPLA1 counter	GSTO1 counter	PAD4 FP inh	EBNA-1 inhibitor	PAD4 confirm
COc1ccc(NC(=O)C(c2cc3c(cc2[N+](=O)[O-])OCO3)N(C)C)cc1 (stereo not drawn)	i	i	i	i	31	i	i
CN(C)CCCNc1cn[nH]c(=O)c1Cl	i	i	i	i	60	i	i
O=C(O)CN1C(=O)/C(=C\c2cc(Br)ccc2OCc2ccc(Cl)cc2Cl)SC1=S	i	i	i	i	i	i	nt
COc1ccc(CCn2c(Br)nc3c2c(=O)[nH]c(=O)n3C)cc1	i	i	i	i	i	i	nt
COc1ccccc1N1C(=O)c2ccc(C(=O)Nc3cccc(C(C)=O)c3)cc2C1=O	i	i	i	i	37	i	34
CC(C)NC(=O)c1ccc(C(C)C)cc1	i	i	i	i	i	i	nt
Cc1ccc2nc(NC(=O)CSc3nncc(=O)n3N)sc2c1	i	i	i	i	19	i	i
CCCN1CCN(CCCNC(=O)C2CCN(c3nnc(-n4c(C)ccc4C)s3)CC2)CC1	i	i	i	i	18	i	i
COc1cc(C(=O)c2nccc3cc(OC)c(OC)cc23)c([N+](=O)[O-])cc1OC	i	i	i	55	40	i	i
COC(=O)c1ccc(C(=O)OC)c(NC(=O)COc2ccccc2OC)c1	i	i	i	i	16	i	18
Cc1ccccc1N1CCN(C(=S)c2ccc([N+](=O)[O-])cc2)CC1	i	i	i	i	20	i	i
CSCCC(=O)N1CCC(n2nccc2NC(=O)c2ccc3c(c2)OCO3)CC1	i	i	i	i	i	i	nt
COC(=O)c1cccc(NC(=O)CSc2nc(O)c(-c3ccccc3)c(=O)[nH]2)c1	i	i	i	i	18	i	20
Cc1cc(Cl)ccc1OCC(=O)OCC(=O)c1c(N)n(C)c(=O)n(C)c1=O	i	i	i	nt	27	nt	i
Nc1nc(SCCO)[nH]c(=O)c1NC(=O)c1ccco1	i	i	i	nt	i	nt	nt
COc1ccc(CNS(=O)(=O)c2csc(C(N)=O)c2)cc1OC	i	i	i	i	i	i	nt
CCCOc1ccc(/C=C/c2[nH]c(=O)[nH]c(=O)c2[N+](=O)[O-])cc1OCC	i	i	i	i	i	i	nt
CCOC(=O)c1ccc(S(=O)(=O)Nc2nc3cc(S(=O)(=O)NC4=NCCCCC4)ccc3s2)cc1	i	i	i	i	29	i	26
CC1CCCCC1NC(=O)CCCCn1c(=O)[nH]c2ccsc2c1=O (stereo not drawn)	i	i	i	i	i	i	nt
Cc1cc(O)ccc1N/C=C/c1onc(C)c1[N+](=O)[O-]	i	i	i	i	37	i	i
COC(=O)c1ccccc1NC(=O)CSc1nc(O)c(-c2ccccc2)c(=O)[nH]1	i	i	i	i	17	i	17
Cc1ccc2nc(-c3ccc(NC(=O)COC(=O)c4ccco4)cc3)sc2c1	i	i	i	i	i	i	nt
Cc1cccc(C)c1NC(=S)/C(=C(\[O-])c1cccs1)[n+]1ccccc1	i	i	i	i	i	i	nt
CC(=O)c1cc(CN2CCN(C3CCCCC3)C(CCO)C2)cs1 (stereo not drawn)	i	i	i	i	i	i	nt
CCc1ccc(NC(=O)CSc2nc(=O)n3cc(C)ccc3n2)cc1	i	i	i	i	i	i	nt
Nn1c(SCc2ccccc2)nc2c(cnn2-c2ccccc2)c1=O	i	i	i	i	18	i	i
Cc1ccc(S(=O)(=O)Nc2ccc(N=Nc3ccc(O)cc3)cc2)cc1	i	i	i	i	i	i	nt
CC1(OC(=O)C2CCCC2)C(=O)C=C2C=C(c3ccsc3)N(c3ccccc3)C=C2C1=O (stereo not drawn)	i	i	i	i	i	i	nt

Compound activity (PubChem BioAssay)
